Compound activity: PubChem BioAssay, National Center for Advancing Translational Sciences (NCATS)
The list is not random: actives were taken first. Their share in the collection is about 6.5%.
MARV entry inh – Marburg virus entry inhibition. Marburg virus pseudotyped entry inhibition, cell reporter. Potency, µM (series often up to 37.8 µM), for the others: top-dose activity change, negative = inhibition, actives largely listed as inhibitors. hit rate 1.8% among 300,000; calls by dose curve; tested in HEK293 cells; further: potency means the concentration at half of the fitted maximal effect
FMDV antiviral – blocks foot and mouth disease virus; FMDV antiviral cell-based qHTS; Potency, µM (top dose mostly 57.9 µM), for inactives: at the top dose activity change, negative = inhibition, usual class: inhibitors; hit rate 1.2% among 410,000; calls by dose curve; tested in HEK293T cells; further: read-out not given here; potency means the concentration at half of the fitted maximal effect; nearly all actives have a fitted effect of over 45% in size
HCMV inh – human cytomegalovirus inhibition; activity change, negative = inhibition, % at 57.5 µM; HFF cells, HCMV-luciferase reporter, 72 h; stronger effect = lower value; hit rate 4.5% among 410,000; in the data active means activity change below about -60%; inconclusive means no clear call, values can overlap the other calls; inactive means above about -39%
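Cell-based, HFFs, 1000 cells/well, 16 h 37C; cpds in DMSO + HCMV-luc, MOI 1 PFU/cell; 72 h 37C; OneGlo luminescence after 5 min RT; norm. to buffer vs Salinomycin 10uM.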
Vaccinia Venus – vaccinia inhibition (Venus reporter); Vaccinia virus Venus reporter expression, fluorescence; Potency, µM (top dose mostly 36.5 µM), for inactives: at the top dose activity change, negative = inhibition, hits mostly inhibitors; hit rate 0.46% among 330,000; AID 720580; calls by dose curve; tested in A549 cells; further: potency means the concentration at half of the fitted maximal effect; nearly all actives have a fitted effect of over 30% in size
VACV mCherry inh – vaccinia inhibition (mCherry reporter). Potency, µM (top dose mostly 36.5 µM), inactives show at the top dose activity change, negative = inhibition, hits mostly inhibitors. Vaccinia virus mCherry reporter infection, fluorescence. AID 720579. hit rate 0.63% among 310,000; calls by dose curve; tested in A549 cells; further: potency means the concentration at half of the fitted maximal effect; nearly all actives have a fitted effect of over 35% in size
LASV entry inh – blocks Lassa virus binding to or entry into cells. Lassa virus pseudotype entry inhibition, cell reporter. Potency, µM (highest dose often 37.9 µM), for the others: top-dose activity change, negative = inhibition, usual class: inhibitors. hit rate 1.2% among 300,000; calls by dose curve; tested in HEK293 cells; further: potency means the concentration at half of the fitted maximal effect; nearly all actives have a fitted effect of over 50% in size
Active calls of the source: *; i = inactive; ? = inconclusive; . = no result given; [ ] = another dose, or the depositor's remark. On the % scale 0 is the no-effect control and ±100 the full control effect.

SMILES | MARV entry inh | FMDV antiviral | HCMV inh | Vaccinia Venus | VACV mCherry inh | LASV entry inh
Cc1cc(C(=O)COC(=O)Cc2n[nH]c(=O)c3ccccc23)c(C)n1-c1ccc2c(c1)OCO2 | -23% | -7% | -21 | -12% | ? | ?
COc1cc2c(cc1OC)C(Cc1ccc(O)cc1)N(C)CC2 (stereo unspecified) | -8% | -13% | -18 | -4% | -8% | 0%
Cc1cccc(C(=O)O/N=C(\N)c2ccccn2)c1 | ? | -55% | -16 | -1% | i | ?
CC[n+]1ccccc1/C=C1\Sc2ccc(C)cc2N1C | . | ? | -97* | . | . | .
Cn1c(-c2ccc(F)cc2)cnc1NCc1ccccc1 | 23µM* | 6% | -1 | . | . | 9%
Cc1ccc(C(C#N)c2ccc3c(C(F)(F)F)cc(C(F)(F)F)nc3n2)cc1 (stereo unspecified) | -12% | ? | -99* | -24% | ? | ?
COc1ccc(Nc2ncnc3c2cnn3Cc2ccc(C)cc2)cc1 | ? | 28µM* | -39 | -22% | ? | ?
CCOC(=O)/C(C)=N/NC(C)=O | -17%[14.2 µM] | . | . | . | . | .
CNCc1ccccc1Sc1cccc2ccccc12 | ? | 0% | ? | -27% | -19% | ?
CCCn1c(SCc2nc(N)nc(N3CCCCC3)n2)nc2c1c(=O)n(C)c(=O)n2C | -9%[46.1 µM] | 16% | 48 | -1% | i | -6%[46.1 µM]
O=C(NN=Cc1ccc(N(CCCl)CCCl)cc1)c1cccc([N+](=O)[O-])c1 | ? | -7% | -39 | -24% | i | ?
Cc1cc(/C=N/NC(N)=S)c(C)n1-c1ccc(Br)cc1 | ? | -18% | 11 | -7% | -7% | ?
O=S(=O)(NCc1ccc(Cl)cc1)c1ccc(Br)cc1C1CC[C@@H](O)C1 (stereo partly specified) | . | . | -6 | . | . | .
Cc1cccc(C(=O)Nc2ccc3oc(-c4ccncc4)nc3c2)c1 | -13%[46.1 µM] | ? | ? | -8%[7.34 µM] | -12%[7.34 µM] | ?
CCN(CC)S(=O)(=O)c1ccc(-c2nnc(SCc3nnc(-c4ccc(C)cc4)o3)o2)cc1 | 3% | 4% | -30 | ? | 0.0011µM* | -25%
Cc1ccc(S(=O)(=O)N2[C@H](c3ccc(Cl)cc3)CC(=O)[C@@H]3CN(S(=O)(=O)c4ccccc4C)[C@H](c4ccc(Cl)cc4)C[C@@H]32)cc1 | . | -25% | -89* | -13% | 9% | .
CCc1ccc(NCc2cc3cc4c(cc3n(CC(=O)Nc3cccc(OC)c3)c2=O)OCO4)cc1 | . | 10% | 30 | 8% | 0% | -5%[46.1 µM]
O=C(Nc1ccccc1N1CCOCC1)c1ccc([N+](=O)[O-])s1 | ? | 25% | ? | 7.9µM* | 4.5µM* | -22%
CCOC(=O)C1=C(C(=O)OCC)C2N(Cc3ccc(C#N)cc3)c3ccccc3[C@@]23C[C@@H](C(=O)OC)N(S(=O)(=O)c2ccc(OC)cc2)C3=N1 (stereo partly specified) | . | . | -4 | . | . | .
O=C(O)c1ccc(N/N=C/c2ccc(-c3ccc(Br)cc3)o2)cc1 | ? | 2% | 15 | ? | 11µM* | ?
Cc1ccc2nc(C)cc(C(=O)OCC(=O)Nc3cccnc3Cl)c2c1 | 30%[46.1 µM] | -17% | -76* | 2% | 4% | 9%
COc1cccc(CNC(=O)Cc2ccc(-n3c(=O)[nH]c4ccccc4c3=O)cc2)c1 | ? | 2% | -97* | -20% | -26% | ?
CCCCn1c(C)cc2c(c1=O)[C@H]1O[C@](CCCC)(Cc3cc(C#N)ccc31)O2 | -18%[14.2 µM] | . | . | . | . | ?
COc1ccc(Cc2nc3ccc(C(=O)N4CCCC4)cc3o2)cc1OC | ? | ? | 0 | -13% | -8% | ?
CCCCCCCCCCCCCCCCOCC(CO)OC(C)=O (stereo unspecified) | . | -8%[6.7 µM] | . | -7%[3.33 µM] | -13%[3.33 µM] | .
O=C1COc2ccccc2N1Cc1c(F)cccc1Cl | . | -5% | -63* | . | . | .
CCC1=[N+](CC(=O)c2ccc(C)cc2)CCn2c(C)ccc21 | -2% | -23% | -63* | -23% | ? | 0%
O=C(CCCC(=O)N(c1ccc2c(c1)OCCO2)C(C(=O)NC1CCCCC1)c1ccc(Cl)cc1)Nc1ccccn1 (stereo unspecified) | ? | . | -69* | -3% | -5% | ?
COc1ccc(OC)c(NC2=C(c3ccccc3)C(=O)c3ccccc32)c1 | ? | -20% | -63* | -14%[7.34 µM] | ? | -14%[46.1 µM]
